The values that follow come from PubChem BioAssay.

Activity calls are given as the source filed them.

Assay [1] is described as follows: E. coli DRC41 culture turbidity changes, primary screen, E. coli filamentation inducer project, strain DRC41, OD650, 48 h (AID 1152).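 Also: E. coli MC1000 strain DRC41 lacking acrAB efflux pump and sulA.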 The settings on record: E. coli DRC41 (acrAB sulA), higher = more signal, called active from +8 up or from −8 down.
Assay [2] can be described thus: small-molecule binders of probe aLefty1, primary screen, biochemical, small-molecule microarray, 635/667 nm fluorescence (AID 1153).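 Also: score merges spot fluorescence with signal-to-noise ratio from the scanned slide images.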 Conditions: higher = more signal.
A short description of assay [3]: PSAC antagonists in infected red cells, primary screen, cell-based, P. falciparum Indochina, OD700, 1 h (AID 1154). The settings on record: P. falciparum Indochina infected RBC osmotic lysis, higher = more signal, called active from +8 up or from −8 down.
A short description of assay [4]: PSAC antagonists in infected red cells, primary screen, cell-based, P. falciparum Indochina, OD700, 2 h (AID 1155).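 Also: lysis reports solute entry through the parasite surface anion channel PSAC; channel blockers reduce lysis of infected cells.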 The settings on record: P. falciparum Indochina infected erythrocytes, osmotic lysis OD700; higher = more signal, called active from +8 up or from −8 down.
Assay [5] can be described thus: osmotic lysis modulators in infected erythrocytes, primary screen, PSAC antagonist project, cell-based, P. falciparum Indochina, OD700, 3 h (AID 1156). Conditions: higher = more signal, called active from +8 up or from −8 down.
The nature of assay [6]: PSAC antagonists in infected red cells, primary screen, cell-based, P. falciparum Indochina, OD700, 18 h (AID 1157). Conditions: P. falciparum Indochina infected erythrocytes, osmotic lysis OD700, 18 h; higher = more signal, called active from +8 up or from −8 down.
Assay [7] can be described thus: modulators of S6 phosphorylation in cells, primary screen, cell-based, A549, cytoblot, luminescence, serum-stimulated (AID 1158).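 Also: serum-stimulated A549 lung adenocarcinoma cells; signal is phosphorylated S6 detected by cytoblot immunostaining with HRP secondary.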 Conditions: A549 phospho-S6 cytoblot, 5 h, higher = more signal.
The target in assay [8] is NADPH oxidase 2 (Homo sapiens) (UniProt P04839). Kind of assay: NOX2-dependent H2O2 signal modulators, primary screen, NOX inhibitor project, cell-based, HEK293-NOX2, PMA-stimulated, Amplex Red fluorescence (AID 1159). Also: test concentration not given here. Conditions: 45 min, higher = more signal, called active from +8 up or from −8 down.
NADPH oxidase 2 (Homo sapiens), sequence (P04839 whole entry, looked up): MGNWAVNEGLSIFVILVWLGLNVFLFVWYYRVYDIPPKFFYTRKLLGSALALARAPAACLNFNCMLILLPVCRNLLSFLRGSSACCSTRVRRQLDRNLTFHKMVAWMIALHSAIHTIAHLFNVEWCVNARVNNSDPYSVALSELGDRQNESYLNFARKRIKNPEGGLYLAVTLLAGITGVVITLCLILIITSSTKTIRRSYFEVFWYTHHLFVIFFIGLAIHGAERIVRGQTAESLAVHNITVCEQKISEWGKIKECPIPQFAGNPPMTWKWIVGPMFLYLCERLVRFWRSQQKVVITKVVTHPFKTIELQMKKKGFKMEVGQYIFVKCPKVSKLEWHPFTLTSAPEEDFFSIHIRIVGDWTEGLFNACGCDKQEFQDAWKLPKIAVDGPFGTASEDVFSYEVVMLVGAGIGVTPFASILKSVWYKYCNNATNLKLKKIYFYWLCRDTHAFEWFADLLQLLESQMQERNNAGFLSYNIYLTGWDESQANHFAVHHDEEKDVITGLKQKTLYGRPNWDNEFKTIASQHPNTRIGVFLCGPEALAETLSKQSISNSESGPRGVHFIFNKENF
Assay [9] has as its target NADPH oxidase 4 (Homo sapiens) (UniProt Q9NPH5). Kind of assay: NOX4-dependent H2O2 signal modulators, primary screen, NOX inhibitor project, cell-based, HEK293-NOX4, tetracycline-induced, Amplex Red fluorescence (AID 1160). Conditions: 45 min, higher = more signal, called active from +8 up or from −8 down.
For assay [10], the target named is NADPH oxidase 5 (Homo sapiens) (UniProt Q96PH1). Kind of assay: NOX5-dependent H2O2 signal modulators, primary screen, NOX inhibitor project, cell-based, HEK293-NOX5, Amplex Red fluorescence (AID 1161). The settings on record: HEK293-NOX5, ionomycin, 45 min, higher = more signal.
NADPH oxidase 5 (Homo sapiens), sequence (Q96PH1 whole entry, looked up): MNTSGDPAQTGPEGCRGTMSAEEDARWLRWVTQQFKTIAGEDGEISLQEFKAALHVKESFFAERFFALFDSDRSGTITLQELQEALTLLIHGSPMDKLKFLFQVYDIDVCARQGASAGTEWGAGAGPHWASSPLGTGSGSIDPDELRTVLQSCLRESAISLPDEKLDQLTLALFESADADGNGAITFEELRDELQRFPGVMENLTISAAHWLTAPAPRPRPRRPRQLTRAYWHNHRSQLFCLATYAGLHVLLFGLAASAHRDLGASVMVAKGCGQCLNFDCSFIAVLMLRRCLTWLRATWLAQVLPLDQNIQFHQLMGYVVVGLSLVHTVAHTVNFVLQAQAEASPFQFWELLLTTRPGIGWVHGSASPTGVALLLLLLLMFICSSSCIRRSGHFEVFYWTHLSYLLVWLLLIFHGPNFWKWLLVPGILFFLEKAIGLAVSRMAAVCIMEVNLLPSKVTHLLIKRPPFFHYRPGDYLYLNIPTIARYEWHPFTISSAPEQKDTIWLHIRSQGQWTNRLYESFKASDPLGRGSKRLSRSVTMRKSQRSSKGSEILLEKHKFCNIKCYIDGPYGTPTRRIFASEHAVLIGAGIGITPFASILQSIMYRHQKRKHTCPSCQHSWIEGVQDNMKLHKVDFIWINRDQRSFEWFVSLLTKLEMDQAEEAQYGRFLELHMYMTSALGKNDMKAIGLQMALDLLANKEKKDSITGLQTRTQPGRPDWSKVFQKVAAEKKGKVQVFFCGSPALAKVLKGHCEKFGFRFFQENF
Assay [11] can be described thus: A549 cell viability effects, profiling panel, calcein-AM fluorescence, 48 h, basal (AID 1162). Also: test concentration not given here. Conditions: higher = more signal.
Assay [12] in a line: adipocyte viability effects, profiling panel, cell-based, 3T3-L1 adipocytes, calcein-AM fluorescence, 48 h, basal (AID 1163). Also: test concentration not given here. Conditions: 3T3-L1 adipocytes viability, higher = more signal.
Assay [13] is described as follows: HepG2 cell viability effects, profiling panel, calcein-AM fluorescence, 48 h, basal (AID 1164). Also: test concentration not given here. The settings on record: higher = more signal.
Assay [14] is described as follows: MM1S cell viability effects, profiling panel, calcein-AM fluorescence, 48 h, basal (AID 1165).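 Also: viability of MM1S multiple myeloma cells under basal unstimulated conditions; test concentration not given here.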 The settings on record: higher = more signal.
Assay [15] can be described thus: basal RPMI8226 viability, no added stimulus, profiling panel, cell-based, calcein-AM fluorescence, 48 h, PK04 Diversity Set (AID 1166).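 Also: cells grown under basal conditions without added stimulus; test concentration not given here.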 Conditions: RPMI8226 myeloma viability, higher = more signal.
A short description of assay [16]: basal HepG2 mitochondrial membrane potential changes, profiling panel, cell-based, JC-1 fluorescence, 24 h, 100 nL compound (AID 1167). Also: test concentration not given here. Conditions: higher = more signal.
Assay [17] can be described thus: basal 3T3-L1 adipocyte mitochondrial potential changes, profiling panel, cell-based, JC-1 fluorescence, 3T3-L1 adipocytes, 24 h, 100 nL compound (AID 1168). Also: test concentration not given here. The settings on record: JC-1 mitochondrial fluorescence, higher = more signal, called active from +8 up or from −8 down.
The nature of assay [18]: basal RPMI8226 mitochondrial membrane potential changes, profiling panel, cell-based, JC-1 fluorescence, 24 h, 100 nL compound (AID 1169). Also: test concentration not given here. The settings on record: RPMI8226 myeloma, JC-1 mitochondrial potential fluorescence, higher = more signal.
The nature of assay [19]: basal MM1S mitochondrial membrane potential changes, profiling panel, cell-based, JC-1 fluorescence, 24 h, 100 nL compound (AID 1170). Also: test concentration not given here. The settings on record: higher = more signal.
Assay [20] can be described thus: A549 lung cancer cell viability effects, profiling panel, resazurin fluorescence, 24 h, PK04 Diversity Set (AID 1171). Also: test concentration not given here. The settings on record: higher = more signal, called active from +8 up or from −8 down. (Resazurin is reduced to fluorescent resorufin, in cell work by metabolically active cells.)

NADPH oxidase 4 (Homo sapiens), sequence (Q9NPH5 whole entry, looked up): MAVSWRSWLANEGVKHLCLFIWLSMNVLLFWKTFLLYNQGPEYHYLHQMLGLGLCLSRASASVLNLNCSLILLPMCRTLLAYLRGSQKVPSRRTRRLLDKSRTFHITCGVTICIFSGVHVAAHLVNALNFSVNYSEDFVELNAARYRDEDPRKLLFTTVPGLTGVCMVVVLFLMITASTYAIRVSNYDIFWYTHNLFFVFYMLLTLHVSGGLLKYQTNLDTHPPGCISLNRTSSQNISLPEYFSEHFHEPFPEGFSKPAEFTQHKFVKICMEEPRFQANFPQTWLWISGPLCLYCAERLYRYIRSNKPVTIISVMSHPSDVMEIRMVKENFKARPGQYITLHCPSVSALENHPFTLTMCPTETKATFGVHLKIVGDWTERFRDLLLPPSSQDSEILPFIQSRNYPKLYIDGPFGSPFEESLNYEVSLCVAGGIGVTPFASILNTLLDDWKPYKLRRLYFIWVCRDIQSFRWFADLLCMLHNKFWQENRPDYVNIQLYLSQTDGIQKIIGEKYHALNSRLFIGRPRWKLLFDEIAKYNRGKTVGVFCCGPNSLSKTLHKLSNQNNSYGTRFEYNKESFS

As to `CC(C)C(CO)N1C(=O)[C@@H]2[C@H]3C(=O)OCC=C[C@H]3OC23C=CCN(CCN2CCOCC2)C(=O)[C@@H]13` (stereo not given in full), the z-score in [1] was -0.706 (inactive); in assay [3], 0.897 (inactive); in assay [4] it was -0.136 (inactive); in [5], 0.675 (inactive); in [6], 0.0875 (inactive); in assay [7] it was -0.679. Further, the z-score is 1.26 (inactive) in assay [8]; 0.258 (inactive) in [9]; 2.02 in assay [10]; -0.334 in [11]; -0.347 in assay [12]; -0.434 in assay [13]. For the same compound, the z-score in assay [14] was -0.201; in assay [15] it was 0.372; in assay [16], -0.982; in assay [17], -0.648 (inactive); in [18] it was 0.237; in assay [19], 0.105. Also, the z-score in [20] is -0.324 (inactive). The composite z-score in [2] is -0.263.

In the case of `C=CCN1C(=O)[C@@]2(O[C@@H](CCn3cc([C@H](O)c4ccccc4)nn3)[C@H]([Si](C)(C)c3ccc(OC)cc3)[C@H]2C)c2cc(NC(=O)c3ccc(OC)cc3)ccc21`, the z-score in assay [1] is 0.55 (inactive); in [3], 6.81 (inactive); in [4] it was 1.77 (inactive); in assay [5], 1.39 (inactive); in assay [6], 1.38 (inactive); in assay [7], 0.689. In addition, the z-score in [8] is 0.106 (inactive); in assay [9] it was 0.863 (inactive); in assay [10], 0.583; in assay [11], -0.219; in [12] it was -0.143; in assay [13] it was -0.671. The z-score in assay [14] is -1.84; in assay [15], -1.69; in assay [16], -0.117; in [17], -1.06 (inactive); in assay [18], -0.991; in assay [19], -0.641. Further, the z-score in assay [20] is -2.43 (inactive). Moreover, the composite z-score in [2] is -0.0016.

On to `[N-]=[N+]=Nc1ccccc1[C@H]1OC(c2ccc(OCCCO)cc2)=N[C@@]1(Cc1ccccc1)C(=O)NCc1ccccc1`, for which the z-score in assay [1] was 1.74 (inactive); in assay [3] it was 33.5 (active); in assay [4], 26.9 (active); in assay [5], 1.22 (inactive); in assay [6] it was 2.33 (inactive); in assay [7], 2.03. Besides, the z-score in assay [8] is -2.35 (inactive); in assay [9], -0.275 (inactive); in [10], -1.3; in assay [11] it was -1.16; in assay [12], 0.491; in assay [13], -1.07. Besides, the z-score in [14] was -1.04; in assay [15], -3.84; in [16], 0.671; in assay [17], -1.17 (inactive); in assay [18], -1.16; in assay [19], -2.17. For the same compound, in assay [20], the z-score was -1.56 (inactive). The composite z-score in [2] came out at 0.512.

For `C=C(COC)/C(=C/C[C@@H](OC(=O)c1ccncc1)c1cccc(OCCO)c1)c1cc(C(=O)OC)ccc1OC`, the z-score in [1] is 0.701 (inactive); in [3], 8.82 (active); in assay [4] it was 4.64 (inactive); in [5], -3.3 (inactive); in assay [6], 1.53 (inactive); in assay [7], -0.88. In addition, the z-score is -3.02 (inactive) in assay [8]; -0.817 (inactive) in assay [9]; -1.23 in assay [10]; -0.637 in [11]; -0.628 in [12]; -1.45 in assay [13]. Also, the z-score in assay [14] is -2.22; in [15], -2.37; in assay [16], 1.37; in assay [17], -0.109 (inactive); in assay [18] it was -0.574; in [19] it was -1.26. In addition, the z-score in [20] was -1.8 (inactive). The compound further yielded a composite z-score in [2] of 0.0698.

For `COCCCNC(=O)[C@@]1(Cc2ccccc2CN=[N+]=[N-])N=C(c2ccc(OCCCO)cc2)O[C@H]1c1ccccc1N=[N+]=[N-]`, the z-score is 2.51 (inactive) in [1]; 36.4 (active) in assay [3]; 30.8 (active) in [4]; 2.72 (inactive) in assay [5]; 3.1 (inactive) in [6]; -0.0478 in assay [7]. Besides, the z-score in assay [8] was 0.0139 (inactive); in assay [9], 1.3 (inactive); in [10], -1.31; in assay [11] it was -0.121; in [12], -0.0406; in [13], 0.35. In addition, the z-score was -1.34 in [14]; -3.87 in assay [15]; 1.36 in assay [16]; 1.98 (inactive) in assay [17]; -1.06 in assay [18]; -0.156 in assay [19]. In [20], the z-score is -1.47 (inactive). In assay [2], this compound had a composite z-score of 0.0643.

Take `CN(C)CCCNC(=O)[C@@]1(Cc2ccccc2I)c2ccccc2C(=O)N(Cc2ccccc2Cl)[C@H]1c1ccc(CO)cc1`: the z-score is -2.91 (inactive) in assay [1]; 10.7 (active) in [3]; 0.867 (inactive) in assay [4]; -0.613 (inactive) in assay [5]; 0.524 (inactive) in assay [6]; -1.27 in assay [7]. Moreover, the z-score was -10.2 (active) in assay [8]; -4.71 (inactive) in assay [9]; -5.47 in assay [10]; -4.22 in assay [11]; 0.711 in [12]; -5.11 in assay [13]. Further, the z-score is -3.8 in assay [14]; -4.38 in assay [15]; -1.9 in assay [16]; -0.373 (inactive) in assay [17]; -0.935 in assay [18]; -2.3 in assay [19]. Also, the z-score in [20] was -6.99 (inactive). This compound yielded a composite z-score in assay [2] of 0.208.

For `COCCOC(=O)N1C(=O)[C@@]2(c3cc(C#CC4(O)CCCCCC4)ccc31)[C@H](C(=O)NC[C@H](O)c1ccccc1)[C@H]1C(=O)O[C@H](c3ccccc3)[C@H](c3ccccc3)N1[C@@H]2c1ccc(OCCO)cc1`, the z-score was 1.07 (inactive) in assay [1]; 3.85 (inactive) in assay [3]; 1.58 (inactive) in assay [4]; -1.29 (inactive) in [5]; 1.03 (inactive) in assay [6]; 0.0102 in assay [7]. The z-score was 1.55 (inactive) in [8]; 1.01 (inactive) in [9]; 0.979 in assay [10]; -0.248 in [11]; 0.504 in assay [12]; -0.466 in assay [13]. Besides, the z-score in assay [14] was -1.16; in [15], -1.91; in assay [16], -1.64; in [17], 1 (inactive); in assay [18], -1.01; in assay [19], -1.19. Moreover, in [20], the z-score was 0.365 (inactive). Further, in assay [2], the composite z-score is -0.007.

On to `CCCC=C(CCC)[C@@H](NS(=O)(=O)CC)c1ccccc1`, for which the z-score in assay [1] is -1.84 (inactive); in [3], 0.19 (inactive); in assay [4], -0.0273 (inactive); in [5], -1.28 (inactive); in assay [6], 0.716 (inactive); in assay [7], -0.259. The z-score in assay [8] is -1.32 (inactive); in [9], -2.4 (inactive); in assay [10] it was 2.02; in [11] it was -2.33; in assay [12] it was -0.924; in assay [13], -1.71. The z-score in assay [14] is -2.83; in assay [15], -3.64; in [16], -2.68; in assay [17] it was -0.517 (inactive); in assay [18], -0.889; in [19] it was -0.177. The z-score in assay [20] was 0.677 (inactive). This compound also yielded a composite z-score in [2] of 0.443.

Regarding `C=C[C@@H](O)[C@H]1CC(c2ccccc2)=NO1`, the z-score is 1.07 (inactive) in [1]; 16 (active) in [3]; 1.82 (inactive) in assay [4]; -0.112 (inactive) in [5]; 0.477 (inactive) in assay [6]; -0.194 in assay [7]. For the same compound, the z-score was -0.671 (inactive) in [8]; -0.0807 (inactive) in assay [9]; 0.344 in assay [10]; 0.721 in assay [11]; -3.92 in assay [12]; -0.34 in assay [13]. The z-score is 0.626 in assay [14]; 0.353 in assay [15]; 0.0313 in [16]; -0.809 (inactive) in assay [17]; 0.434 in assay [18]; -0.819 in assay [19]. Besides, the z-score in assay [20] was 0.558 (inactive). This compound also displayed a composite z-score in assay [2] of 0.0557.
